Data from the supplement of paper PMC9948646.
Unmarked numbers belong to inactive results.

These compounds were tested on gramicidin D channels in DC22:1PC lipid vesicles (bilayer-modifying potency) (assay: initial Tl+ fluorescence quench rate relative to no-drug control (NormRate, gramicidin monomer-dimer shift) (ratio (fold of control)); higher = stronger bilayer-modifying effect (equilibrium shifted toward conducting dimers), active = 1.5 or more). Settings: 10 µM; lipid concentration 50 µM; temperature: 25 °C.
Procedure: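 Stopped-flow fluorescence quench assay: ANTS-loaded DC22:1PC large unilamellar vesicles doped with gramicidin D (1:2000), 50 µM lipid, equilibrated 10 min with 10 µM drug (0.1% DMSO), mixed with Tl+ quench buffer at 25°C. Initial quench rate (Tl+ influx) was fitted with a modified stretched exponential and normalised to the no-drug control rate (NormRate); duplicates from two independent LUV preparations (triplicates for 7 drugs).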
With `COc1ccc(C2=NN(C3CCCCCC3)C(=O)[C@@H]3CC=CC[C@H]23)cc1OCCCCOc1ccc(-c2nn[nH]n2)cc1` the “initial Tl+ fluorescence quench rate” value was 8.03 (active). `CS(=O)(=O)c1cccc(-c2cnc3[nH]cc(-c4ccc(CCC(=O)O)cc4)c3c2)c1` was tested, and the “initial Tl+ fluorescence quench rate” value was 1.09. In the case of `Cn1c(=O)c2c(S(C)(=O)=O)snc2n(C)c1=O`, the “initial Tl+ fluorescence quench rate” value is reported as 1.19. For `CC(=O)N1CCc2cc3nc(C)cc(C)c3cc21`, the “initial Tl+ fluorescence quench rate” value was 1.09. For `C[C@H]1CS(=O)(=O)CCN1/N=C/c1ccc([N+](=O)[O-])o1`, the “initial Tl+ fluorescence quench rate” value was 1.02. In the case of `CCNC(=O)[C@H](C)Nc1nc(-c2cccnc2)nc2sc(C)c(C)c12`, the “initial Tl+ fluorescence quench rate” value is reported as 1.08. With `C[C@H](C(N)=O)N1CCCC[C@H]1c1ccc(OCc2cccc(F)c2)cc1` the “initial Tl+ fluorescence quench rate” value was 1.21. With `[H]/N=C(/N)Nc1ccc(-c2ccc(-c3ccc(N/C(N)=N/[H])cc3Cl)o2)c(Cl)c1` the “initial Tl+ fluorescence quench rate” value was 1.53 (active). `Cc1cc(C)c2cc(C(=O)NC3CCCCCCC3)[nH]c2c1` was tested, and the “initial Tl+ fluorescence quench rate” value was 1.78 (active). For `O=C(NC1CC1)c1ccc(CSCc2ccccc2Cl)o1`, the “initial Tl+ fluorescence quench rate” value was 1.35. `Cc1ccc(-c2nc(CN(Cc3ccccn3)C(C)C)cs2)o1` was tested, and the “initial Tl+ fluorescence quench rate” value was 1.21. `CS(=O)(=O)c1ccc(C(=O)N(C[C@H]2CCCO2)c2nc3ccccc3s2)cc1[N+](=O)[O-]` was tested, and the “initial Tl+ fluorescence quench rate” value was 2.09 (active). For `NS(=O)(=O)c1cccc(-c2ccc3ncc(N4CCOCC4)nc3c2)c1`, the “initial Tl+ fluorescence quench rate” value was 1.41. In the case of `O=C(NCc1ccoc1)N1CCN(Cc2ccc3c(c2)OCO3)CC1`, the “initial Tl+ fluorescence quench rate” value is reported as 1.11. `O=C(CCC1CCCCC1)Nc1cccc(-c2nnc(-c3ccco3)o2)c1` was tested, and the “initial Tl+ fluorescence quench rate” value was 1.57 (active). `NCCN(C(=O)c1ccc(Cl)cc1Cl)c1ccc(OCc2ccc(Cl)cc2)cc1` was tested, and the “initial Tl+ fluorescence quench rate” value was 5.93 (active). For `COc1cc(CN2CCC3(C=Cc4ccccc43)CC2)cc2c1OCO2`, the “initial Tl+ fluorescence quench rate” value was 2.43 (active). In the case of `Cc1nc(-c2cccc(NCc3ccccc3)c2)[nH]c1C`, the “initial Tl+ fluorescence quench rate” value is reported as 1.24. With `C[C@@H](c1cc(Cl)cc(Cl)c1)N(C)c1ncc2c(N)nc(N)nc2n1` the “initial Tl+ fluorescence quench rate” value was 2.71 (active). For `CCCCCCCCCCCCCCCCOP(=O)([O-])OCC[N+](C)(C)C`, the “initial Tl+ fluorescence quench rate” value was 2.31 (active). `COc1ccc(-c2cnc3ccc(NCc4ccc(S(N)(=O)=O)cc4)nn23)cn1` was tested, and the “initial Tl+ fluorescence quench rate” value was 1.24. For `Cc1ccc2nc(Cl)c(CNCc3cccs3)cc2c1`, the “initial Tl+ fluorescence quench rate” value was 1.03. `Cc1cc(Cl)c(S(=O)(=O)N2CCCC2)cc1OCC(=O)NC1CCCCC1` was tested, and the “initial Tl+ fluorescence quench rate” value was 1.19. For `CO[C@@H](C(=O)N1Cc2[nH]nc(NC(=O)c3ccc(N4CCN(C)CC4)cc3)c2C1)c1ccccc1`, the “initial Tl+ fluorescence quench rate” value was 1.2. With `COc1cccc2c(C)nc(N=C(N)N)nc12` the “initial Tl+ fluorescence quench rate” value was 1.08. With `CC(C)(C)n1nc(Cc2ccc(F)c(Cl)c2)c2c(N)ncnc21` the “initial Tl+ fluorescence quench rate” value was 1.84 (active). For `Nc1nc2ccc(-c3cncc(Oc4ccc(F)cc4)c3)cc2[nH]1`, the “initial Tl+ fluorescence quench rate” value was 1.85 (active). In the case of `COc1cc(-c2cc(-c3ccc(S(C)(=O)=O)cc3)cnc2N)ccc1O`, the “initial Tl+ fluorescence quench rate” value is reported as 1.09. In the case of `CCn1ncc2c(NC3CCOCC3)c(CNC(=O)c3ccnn3C)c(C)nc21`, the “initial Tl+ fluorescence quench rate” value is reported as 1.07. `CN1CCN(CCCOc2ncc(Nc3ncc(-c4ccc(C(F)(F)F)c(F)c4)nc3C(N)=O)cn2)CC1` was tested, and the “initial Tl+ fluorescence quench rate” value was 3.11 (active). For `c1csc(-c2cnc3sc(NCC4CCOCC4)nn23)c1`, the “initial Tl+ fluorescence quench rate” value was 1.71 (active). `CCOc1ccccc1N[C@H](C)C(=O)Nc1cc(C(F)(F)F)ccc1N1CCOCC1` was tested, and the “initial Tl+ fluorescence quench rate” value was 1.72 (active). With `COc1cccc(-c2nc3c(N4CCCC4)cccc3n2C[C@H]2CCCN2)n1` the “initial Tl+ fluorescence quench rate” value was 1.21. For `CN1CCN(c2nccc3nc(-c4ccc(F)c(F)c4)[nH]c23)CC1`, the “initial Tl+ fluorescence quench rate” value was 1.11. With `CC1=Nc2ccc(Cl)cc2[C@](O)(c2ccc(C)cc2)N1CCN1CCCCC1` the “initial Tl+ fluorescence quench rate” value was 1.66 (active). `NC(=O)c1cc(Br)ccc1OCCOc1ccccc1` was tested, and the “initial Tl+ fluorescence quench rate” value was 1.21. In the case of `Nc1ncnc2c1c(-c1cnc3ccccc3c1)nn2CC1CCNCC1`, the “initial Tl+ fluorescence quench rate” value is reported as 1.07. In the case of `CC(=O)N1CCN(c2ccc(Oc3ccc(Cl)cc3O)cc2)CC1`, the “initial Tl+ fluorescence quench rate” value is reported as 1.51 (active).
